In the supplement of paper PMC11219838:

System: Caenorhabditis elegans L1 (N2)
Experiment: survival and reproduction score of C. elegans L1 (0: 0-10 living worms, 1: 11-20, 2: 21-50, 3: >50, 4: overgrown) (score 0-4); higher = more worms, less nematicidal, active = 1 or less; extreme values may be limits of the assay
Settings: 60 µM; 6 days; temperature: 20 °C
Summary of the method: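 After compound was pinned to 60 µM final (0.6% v/v DMSO) into wells with roughly 20 synchronized C. elegans N2 L1s and E. coli HB101 in liquid NGM, the sealed 96-well plates were shaken at 200 rpm for 6 days at 20 °C. Under a dissection microscope, survival and reproduction were graded ordinally by living worms per well. A grade of 0 stood for 0–10 worms and 4 for overgrown, starved wells; two biological replicates were averaged.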

Structure (SMILES) | survival and reproduction score
Brc1ccccc1-c1nc(-c2ccc3c(c2)OCO3)no1 | 4 (inactive)
Cc1ccc(-c2nnc(SCC(=O)Nc3nccs3)o2)cc1 | 4 (inactive)
O=C(Nc1ccc(-c2noc(-c3ccccn3)n2)cc1)c1cccc(Cl)c1 | 4 (inactive)
Cc1ccc(OCc2nc(-c3cccnc3)no2)c(Br)c1 | 4 (inactive)
O=C(CSc1nnc(-c2ccc(Br)cc2)o1)Nc1nccs1 | 4 (inactive)
Cc1cc(OCc2nc(-c3ccccc3)no2)cc(C)c1Cl | 4 (inactive)
Brc1ccc(-c2noc(-c3ccco3)n2)o1 | 4 (inactive)
Cc1cccc(-c2noc(COc3ccc(C)c(C)c3)n2)c1 | 4 (inactive)
Cc1ccc(SC(C)c2nc(-c3cccnc3)no2)cc1 (centres undefined) | 4 (inactive)
CCc1ccc(NC(=O)CSc2nnc(-c3ccc(Cl)cc3Cl)o2)cc1 | 4 (inactive)
COc1ccc(-c2noc(-c3ccccc3Br)n2)cc1 | 4 (inactive)
CCc1ccc(OCc2nc(-c3ccccn3)no2)cc1 | 3 (inactive)
COc1ccc(-c2nnc(SCC(=O)Nc3ccc(Br)c(C)c3)o2)cc1 | 4 (inactive)
CCCc1ccc(-c2ccc(-c3nc(-c4ccccn4)no3)cc2)cc1 | 4 (inactive)
Cc1ccc(-c2noc(COc3ccccc3C)n2)cc1 | 4 (inactive)
Clc1ccc(-c2nc(C3CCCCC3)no2)cc1 | 4 (inactive)
COc1ccccc1-c1nnc(SCC(=O)Nc2ccccc2Cl)o1 | 4 (inactive)
COc1ccc(-c2noc(C34CC5CC(CC(C5)C3)C4)n2)cc1 | 4 (inactive)
COc1cccc(-c2noc(-c3ccc(C)cc3)n2)c1 | 0 (active)
O=C(CSc1nnc(-c2ccc(Cl)cc2)o1)c1ccccc1 | 4 (inactive)

Structure (SMILES) | survival and reproduction score
CC(C)Oc1ccc(-c2nc(-c3ccccn3)no2)cc1 | 0 (active)
CC(C)(C)C(=O)CSc1nnc(-c2ccc(Cl)cc2Cl)o1 | 4 (inactive)
c1ccc(CSc2nnc(-c3ccccc3)o2)cc1 | 0 (active)
Cc1ccc(-c2nnc(SCc3ccccc3Cl)o2)cc1 | 4 (inactive)
Cc1ccc(C(=O)Nc2ccccc2-c2nc(-c3ccncc3)no2)cc1C | 4 (inactive)
Fc1cccc(Cl)c1CSc1nnc(-c2ccccc2)o1 | 4 (inactive)
O=C(CSc1nnc(-c2ccc(Cl)cc2)o1)Nc1nccs1 | 4 (inactive)
COc1ccc(Cl)cc1-c1noc(COc2ccc(Cl)cc2)n1 | 4 (inactive)
Cc1ccc(-c2noc(-c3ccccc3C)n2)cc1 | 0 (active)
COc1ccc(CCC(=O)Nc2ccc(-c3noc(COc4ccccc4C)n3)cc2)cc1 | 4 (inactive)
CN(C)C(=O)c1ccccc1-c1nc(-c2ccc(Cl)cc2)no1 | 4 (inactive)
COc1cccc(OCc2nc(-c3cccc(Br)c3)no2)c1 | 4 (inactive)
CC(C)CCC(=O)Nc1ccccc1-c1nc(-c2ccccn2)no1 | 2 (inactive)
COc1cccc(CSc2nnc(-c3ccco3)n2C)c1 | 2 (inactive)
Cc1ccc(-c2noc(COc3ccc(Cl)cc3C)n2)cc1 | 2 (inactive)
O=C(CSc1nnc(-c2cccc(Br)c2)o1)c1ccc2c(c1)CCCC2 | 4 (inactive)
Brc1ccc(CSc2nnc(-c3cccnc3)o2)cc1 | 4 (inactive)
COc1cccc(-c2noc(COc3cc(C)cc(C)c3)n2)c1 | 4 (inactive)
COc1nc(C)ccc1-c1noc(-c2ccc(F)cc2)n1 | 4 (inactive)
